# High-throughput results: PubChem BioAssay, National Center for Advancing Translational Sciences (NCATS)
# FEN1 inh-1 = inhibitors of human flap endonuclease 1. P39748. Recombinant FEN1 flap cleavage, fluorescence, 15 min. Potency, µM (doses to about 114 µM), inactives show at the top dose activity change, negative = inhibition, hits mostly inhibitors. 390,000 tested, 0.35% active; further: on the % scale 0 is the no-effect control and ±100 the full control effect; nearly all actives have a fitted effect of over 65% in size
#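 Quantitative HTS format: each compound was titrated, incubated with 10 nM nuclease for 15 min at room temperature, then challenged with flap substrate at 50 nM final. Signal change over 15 min gave concentration–effect curves.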
# APE1 inh = APE1 (human) endonuclease inhibition. AID 2517. P27695. recombinant APE1, TAMRA/BHQ-2 abasic DNA cleavage fluorescence. 350,000 tested, 0.35% active. Potency, µM (highest dose often 65.8 µM), for inactives: top-dose activity change, negative = inhibition, most hits filed as inhibitors;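 further: plate controls were vehicle for no effect and reference inhibitor for full effect; nearly all actives have a fitted effect of over 55% in size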
#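 Endonuclease cleavage of a quenched abasic-site DNA duplex (50 nM) by APE1 (0.75 nM) was tracked by TAMRA dequenching. Compounds were preincubated with enzyme 15 min at room temperature; data normalized to buffer-only and DMSO wells plus NSC13755 control.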
# BLM helicase inh-1 = blocks DNA unwinding by human BLM helicase. recombinant BLM DNA unwinding, fluorescence dequenching. 350,000 tested, 0.2% active. Potency, µM (series often up to 56.1 µM), for the others: at the highest dose activity change, negative = inhibition, actives largely listed as inhibitors. AID 2528;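 further: plate controls were vehicle for no effect and no enzyme for full effect; nearly all actives have a fitted effect of over 35% in size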
# Target sequence (P54132 whole entry, looked up): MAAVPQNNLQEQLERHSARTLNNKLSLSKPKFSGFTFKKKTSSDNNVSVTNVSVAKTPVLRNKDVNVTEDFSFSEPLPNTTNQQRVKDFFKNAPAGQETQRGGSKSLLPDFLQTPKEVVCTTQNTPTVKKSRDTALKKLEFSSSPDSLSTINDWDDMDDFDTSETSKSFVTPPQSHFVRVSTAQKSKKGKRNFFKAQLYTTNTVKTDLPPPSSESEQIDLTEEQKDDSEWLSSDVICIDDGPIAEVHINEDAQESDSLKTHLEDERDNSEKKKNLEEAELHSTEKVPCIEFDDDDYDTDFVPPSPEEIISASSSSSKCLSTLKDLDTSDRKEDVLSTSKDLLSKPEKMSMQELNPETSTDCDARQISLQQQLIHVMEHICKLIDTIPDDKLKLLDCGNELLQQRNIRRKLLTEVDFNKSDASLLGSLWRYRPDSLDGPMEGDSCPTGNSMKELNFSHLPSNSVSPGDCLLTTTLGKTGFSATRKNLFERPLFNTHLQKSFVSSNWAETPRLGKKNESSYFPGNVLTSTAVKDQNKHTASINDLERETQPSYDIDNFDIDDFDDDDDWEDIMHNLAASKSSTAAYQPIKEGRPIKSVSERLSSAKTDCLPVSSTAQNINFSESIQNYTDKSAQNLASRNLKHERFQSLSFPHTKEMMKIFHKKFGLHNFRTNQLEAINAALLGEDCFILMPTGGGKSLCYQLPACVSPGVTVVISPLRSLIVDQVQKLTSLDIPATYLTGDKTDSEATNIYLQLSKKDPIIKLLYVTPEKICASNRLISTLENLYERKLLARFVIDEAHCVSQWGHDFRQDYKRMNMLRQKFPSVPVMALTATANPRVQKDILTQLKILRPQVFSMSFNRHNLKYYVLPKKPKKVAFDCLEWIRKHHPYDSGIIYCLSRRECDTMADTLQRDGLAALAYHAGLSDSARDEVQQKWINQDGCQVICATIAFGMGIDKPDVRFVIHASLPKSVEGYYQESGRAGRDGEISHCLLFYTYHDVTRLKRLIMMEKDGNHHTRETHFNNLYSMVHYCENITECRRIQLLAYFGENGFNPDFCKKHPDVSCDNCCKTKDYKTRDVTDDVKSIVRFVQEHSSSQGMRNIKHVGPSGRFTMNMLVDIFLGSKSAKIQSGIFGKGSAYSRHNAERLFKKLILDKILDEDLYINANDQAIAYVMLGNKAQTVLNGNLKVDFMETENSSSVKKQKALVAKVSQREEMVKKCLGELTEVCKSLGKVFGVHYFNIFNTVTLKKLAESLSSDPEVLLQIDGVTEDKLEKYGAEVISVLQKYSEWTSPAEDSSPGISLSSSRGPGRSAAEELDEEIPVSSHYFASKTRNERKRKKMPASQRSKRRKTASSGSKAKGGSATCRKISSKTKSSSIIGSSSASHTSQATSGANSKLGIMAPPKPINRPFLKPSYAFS
# WRN helicase inh-1 = WRN helicase (human) inhibition | WRN helicase unwinding, fluorescent forked duplex, kinetic | 360,000 tested, 0.46% active | Potency, µM (highest dose often 114 µM), without a hit: top-dose activity change, negative = inhibition, usual class: inhibitors | AID 651768; further: on the % scale 0 is the no-effect control and ±100 the full control effect; nearly all actives have a fitted effect of over 55% in size
#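 WRN at 20 nM final was preincubated with compound for 15 min at room temperature; reaction started with 100 nM forked duplex oligonucleotide carrying fluorophore and quencher plus 2 mM ATP (final). Unwinding followed kinetically by red fluorescence (ex 525/em 598 nm).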
# RECQ1 inh = inhibitors of human RECQ1 DNA helicase | 240,000 tested, 0.54% active | AID 2549 | RECQ1 DNA unwinding, red fluorescence kinetic read | Potency, µM (titrated, usually from 57.3 µM), for the others: at the highest dose activity, negative = inhibition, usual class: inhibitors | P46063;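 further: plate controls were vehicle for no effect and no enzyme for full effect; nearly all actives have a fitted effect of over 30% in size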
#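 RECQ1T1 50 nM; forked duplex (20 bp + 30-nt ss tails) 200 nM, ATP 2 mM final; pH 8.0, 2 mM MgCl2, 2.5 ug/ml poly(dI-dC); 15 min compound preincubation; discontinuous kinetic read over 2 h at RT.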
# FEN1 inh-2 = FEN1 inhibition, cherry-pick retest. 880 tested, 79% active. shares compounds with FEN1 inh-1. AID 720498. FEN1 flap cleavage, TAMRA/BHQ2 fluorogenic DNA substrate. Potency, µM, usual class: inhibitors; further: nearly all actives have a fitted effect of over 60% in size
# WRN helicase inh-2 = confirmation of human WRN helicase inhibitors | shares compounds with WRN helicase inh-1 | WRN helicase DNA unwinding, fluorescence kinetic | Potency, µM (doses to about 57.1 µM), inactives show at the top dose activity, negative = inhibition, usual class: inhibitors | 610 tested, 63% active | AID 720497; further: nearly all actives have a fitted effect of over 65% in size
# TO displacement = DNA binding via thiazole orange displacement | 610 tested, 10% active | Potency, µM (highest dose often 57.1 µM), for inactives: at the top dose activity change, negative = inhibition, usual class: inhibitors | shares compounds with WRN helicase inh-1 | thiazole orange DNA binding displacement, fluorescence | AID 720499;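 further: drop in dye fluorescence marks compound binding to DNA; on the % scale 0 is the no-effect control and ±100 the full control effect; nearly all actives have a fitted effect of over 60% in size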
# BLM helicase inh-2 = blocks human BLM helicase in WRN counterscreen. shares compounds with WRN helicase inh-1. Recombinant BLM helicase DNA unwinding, red fluorescence. Potency, µM (highest dose often 57.1 µM), without a hit: top-dose activity change, negative = inhibition, actives largely listed as inhibitors. 610 tested, 60% active; further: nearly all actives have a fitted effect of over 60% in size
# * = called active by the depositor; i = inactive; ? = inconclusive; nt = no result given; [ ] = dose if it differs, or a comment. Most compounds without a hit are left out; they make up all but 0.87% or so of the library. The call rests on the fitted dose curve; in most records, active means well fitted curve in the direction sought with a large enough effect; inconclusive means small, poorly fitted or top-dose-only effect, or another doubt; inactive means no such curve, though single readings can be large; an effect the other way counts as inactive or inconclusive. Potency means the concentration at half of the fitted maximal effect.
SMILES,FEN1 inh-1,APE1 inh,BLM helicase inh-1,WRN helicase inh-1,RECQ1 inh,FEN1 inh-2,WRN helicase inh-2,TO displacement,BLM helicase inh-2
O=C(CSc1nc2ccccc2n1Cc1cccc(Cl)c1)N1CCN(c2ccc(F)cc2)CC1,48%,nt,0%,nt,nt,nt,nt,nt,nt
COc1cc(C=NNc2ccc(S(=O)(=O)Nc3ccccc3C(=O)O)cc2[N+](=O)[O-])ccc1O,45µM*,?,nt,79µM*,nt,60*,24µM*,24µM*,27µM*
COc1cc(CN2CC(=O)N(c3ccc(C)c(C)c3)C2=S)cc(OC)c1OC,-14%,10%,-3%,2%,-6%,nt,nt,nt,nt
CN(C)CCCNc1cc(N2CCN(C3CCCCC3)CC2)c2noc3c2c1C(=O)c1ccccc1-3,11µM*,nt,36%,nt,nt,30*,24µM*,213%,43µM*
Cc1cc(C(=O)O)ccc1-c1ccc(CO)o1,-2%,2%,0%,-10%,i,nt,nt,nt,nt
O=[N+]([O-])c1cc2ccccc2c(O)c1O,nt,nt,nt,?,nt,15*,12µM*,-10%,0.68µM*
O=C(Nc1ccc([N+](=O)[O-])cc1Cl)c1cc(Cl)ccc1O,?,-24%,3%,-7%,-5%,nt,nt,nt,nt
COc1cc(/C=C2\SC(=S)N(NC(=O)c3ccc(O)c(OC)c3)C2=O)ccc1O,?,1%,-14%,40µM*,nt,43*,19µM*,-1%,19µM*
O=C(COC(=O)c1ccccc1)Nc1ccc2[nH]c(=O)[nH]c2c1,-5%,-3%,nt,-13%,nt,nt,nt,nt,nt
CCOc1ccc(/C=C/c2nc(C#N)c(Nc3ccc(OC)cc3)o2)cc1,5%,nt,-2%,nt,nt,nt,nt,nt,nt
Cc1cccc(-c2noc(-c3cccnc3NCc3ccco3)n2)c1,-13%,nt,-3%,nt,nt,nt,nt,nt,nt
CCN1/C(=C/c2ccc3cc(C)ccc3[n+]2CC)Sc2cc(C)c(C)cc21,32µM*,-5%,4%,50µM*,5%,4.8*,24µM*,22µM*,?
O=C(O)Cc1ccc(N=Nc2c(O)c(C(=O)O)cc3ccccc23)cc1,50µM*,?,-18%,25µM*,?,67*,19µM*,?,17µM*
COc1ccc(CN2CC(=O)N(c3ccc(C)c(C)c3)C2=S)cc1OC,?,4%,-8%,?,-2%,nt,-8%,-4%,-4%
O=C(Nc1ccccc1C(=O)NC1CC1)c1ccc([N+](=O)[O-])o1,-14%,?,nt,-35%,nt,?,nt,nt,nt
O=C1C(=Cc2ccco2)CCC1=Cc1ccco1,8.9µM*,nt,nt,3.5µM*,nt,17*,7.6µM*,2%,7.6µM*
Nc1ccc2nc(-c3cccc(-c4nc5ccc(N)cc5[nH]4)c3)[nH]c2c1,?,-7%,?,40µM*,nt,38*,?,17µM*,?
COc1ccc(-c2nn(C)c3sc(C(=O)Nc4cc(OC)c(OC)c(OC)c4)cc23)cc1OC,10µM*,nt,20µM*,nt,nt,7.6*,9.6µM*,?,11µM*
Cc1c2cnn(-c3ccccc3)c(=O)c2c(C)n1CCCC(=O)Nc1ccc(F)cc1F,-17%,nt,-2%,nt,nt,nt,nt,nt,nt
N#CNC(=O)c1ccc(-n2cccc2/C=C2\NC(=O)N(CC(=O)Nc3ccc(F)cc3)C2=O)cc1,nt,nt,nt,nt,nt,34*,6.1µM*,9.6µM*,3.8µM*
Cc1ccc(NC(=O)COCC(=O)Nc2ccc(C)cc2)cc1,-14%,-8%,0%,4%,nt,nt,nt,nt,nt
CCN(CC)Cc1cc(Nc2c3ccccc3nc3c4ccccc4n(C)c23)cc(CN(CC)CC)c1O,28µM*,nt,nt,?,nt,19*,17µM*,38µM*,-19%
CN(C)CCNc1ccc(CO)c2sc3ccc(O)cc3c(=O)c12,22µM*,nt,nt,?,nt,17*,24µM*,22µM*,?
Cn1nnc2c(NCc3ccco3)ncnc21,-5%,nt,nt,nt,nt,nt,nt,nt,nt
O=C(Nc1ccc2nc(-c3ccc4nc[nH]c4c3)[nH]c2c1)c1cccs1,45µM*,?,?,40µM*,-12%,?,22µM*,-17%,24µM*
SMILES,FEN1 inh-1,APE1 inh,BLM helicase inh-1,WRN helicase inh-1,RECQ1 inh,FEN1 inh-2,WRN helicase inh-2,TO displacement,BLM helicase inh-2
O=C(O)c1ccc(-n2cccc2/C=N\NC(=O)c2cc3cc(Br)ccc3o2)cc1,?,3.5µM*,-6%,40µM*,?,?,15µM*,-19%,5.4µM*
CCOC(=O)c1ccc2c(c1)n(CC)c(/C=C/N(C)c1ccccc1)[n+]2CC,-10%,2%,7%,9%,6%,nt,nt,nt,nt
COc1ccc(NC(=O)c2oc3ccccc3c2NC(=O)Cc2coc3cc(C)ccc23)cc1,-9%,nt,-20%,nt,nt,nt,nt,nt,nt
O=C(CSc1nc2ccccc2o1)N/N=C/c1ccccc1,14%,1%,-3%,-2%,0%,nt,nt,nt,nt
CCCOc1ccc(C2C(=O)N(C3CCCCC3)CC(=O)N2CCc2ccccc2)cc1OC (centres undefined),-1%,nt,0%,nt,nt,nt,nt,nt,nt
O=c1c2ccccc2nc2sc(Nc3cccc(N4CCNCC4)c3)nn12,nt,nt,nt,nt,nt,34*,22µM*,-25%,?
Cc1ccc(-n2nc3c(N4CCC(C(=O)NCCC(C)C)CC4)nnc(C)c3c2C)cc1,12%,nt,-3%,nt,nt,nt,nt,nt,nt
CN(C)/C=C1\SC(=S)N(c2ccc(Br)cc2)C1=O,?,28µM*,4%,?,32µM*,34*,24µM*,3%,22µM*
CC[n+]1c(/C=C/C=C/N(C(C)=O)c2ccccc2)sc2cc(OC)ccc21,50µM*,-6%,?,?,-14%,43*,24µM*,426%,22µM*
COCCN(C(=O)COC(=O)c1cc2c(s1)CCC2)c1c(N)n(Cc2ccccc2)c(=O)[nH]c1=O,40µM*,0.75µM*,nt,8.9µM*,nt,76*,2.2µM*,?,0.43µM*
OC(C1=C/C(=C\c2ccncc2)c2ccccc21)c1ccncc1 (centres undefined),2%,nt,nt,nt,nt,nt,nt,nt,nt
O=C(O)c1ccccc1NS(=O)(=O)c1ccc(N/N=C/c2cccc(O)c2O)c([N+](=O)[O-])c1,40µM*,nt,nt,20µM*,nt,48*,19µM*,27µM*,6.1µM*
COc1ccccc1CNC(=O)c1ccc(-c2nc(CS(=O)c3ccc(C)cc3)c(C)o2)cc1 (centres undefined),5%,nt,-9%,nt,nt,nt,nt,nt,nt
